# Screens as filed in PubChem.
# GPT2 inhibitor: blocks human glutamate pyruvate transaminase 2. AID 1671188. Q8TD30. Recombinant GPT2, coupled pyruvate oxidase/HRP Amplex Red fluorescence. 100,000 compounds, 0.25% hits. Potency, µM (doses to about 57.7 µM), for the others: at the top dose activity change, negative = inhibition, actives largely listed as inhibitors; note: % is set by controls: 0 for no effect and ±100 for the full control effect; nearly all actives have a fitted effect of over 60% in size
#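 Inhibition is scored from Amplex Red fluorescence generated when pyruvate oxidase and HRP act on pyruvate released by GPT2. Reactions contain 10ng/uL enzyme, 250uM a-KG and 2mM L-alanine and run 30 min at room temperature.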
# NIH3T3 tox: NIH 3T3 cell cytotoxicity; Potency, µM (titrated, usually from 96.7 µM), inactives show at the highest dose activity change, negative = cytotoxicity, actives largely listed as inhibitors; NIH 3T3 viability, CellTiter-Glo ATP luminescence, 48-72 h; 94,000 compounds, 4.3% hits; note: % is set by controls: 0 for no effect and ±100 for the full control effect; nearly all actives have a fitted effect of over 55% in size
#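 NIH 3T3 cells at 400 cells/well received 23 nL of compound by pintool and were incubated 48 or 72 h at 37 °C. Viability was read as ATP-coupled CellTiter-Glo luminescence.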
# FLuc inh-1: Photinus pyralis luciferase inhibition; P08659; 76,000 compounds, 2.5% hits; Potency, µM (titrated, usually from 115 µM), usual class: inhibitors; purified P. pyralis luciferase, luminescence, biochemical; note: % is set by controls: 0 for no effect and ±100 for the full control effect; nearly all actives have a fitted effect of over 65% in size
# Target sequence (P08659 whole entry, looked up): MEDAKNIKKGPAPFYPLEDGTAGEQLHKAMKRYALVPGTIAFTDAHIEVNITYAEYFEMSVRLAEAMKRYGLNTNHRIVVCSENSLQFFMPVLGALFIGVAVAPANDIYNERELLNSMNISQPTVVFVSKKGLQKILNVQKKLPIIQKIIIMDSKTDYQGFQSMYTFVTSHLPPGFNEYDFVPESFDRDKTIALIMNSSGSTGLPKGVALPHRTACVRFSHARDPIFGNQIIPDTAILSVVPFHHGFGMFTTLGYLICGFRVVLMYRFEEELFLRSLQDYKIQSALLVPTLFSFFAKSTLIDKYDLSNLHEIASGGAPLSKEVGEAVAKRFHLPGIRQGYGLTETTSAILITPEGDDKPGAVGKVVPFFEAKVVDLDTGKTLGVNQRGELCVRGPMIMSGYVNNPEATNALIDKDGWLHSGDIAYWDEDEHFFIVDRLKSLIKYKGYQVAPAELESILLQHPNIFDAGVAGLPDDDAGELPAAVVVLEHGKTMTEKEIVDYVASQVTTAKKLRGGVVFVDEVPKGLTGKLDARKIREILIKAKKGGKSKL
#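 Cell-free enzyme assay, 10nM P. pyralis luciferase, luciferin and ATP each at 10uM. Inhibition profiled over a 6-point titration, read as luminescence.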
# HEK293 tox: HEK 293 cell cytotoxicity; Potency, µM (highest dose often 115 µM), for inactives: at the top dose activity change, negative = cytotoxicity, hits mostly inhibitors; HEK 293 viability, ATP luminescence (CellTiter-Glo), 48-72 h; AID 1345083; 94,000 compounds, 6.6% hits; note: % is set by controls: 0 for no effect and ±100 for the full control effect; nearly all actives have a fitted effect of over 60% in size
#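 Pintool-delivered compounds were incubated with HEK 293 cells (250 cells/well) at 37 degree Celsius for 48 or 72 hr. ATP-dependent luminescence (CellTiter-Glo) then reported remaining viable cells.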
# hNpr1 antagonist: blocks ANP-stimulated signaling of human Npr1 receptor. HEK293 hNpr1 GloSensor cGMP, ANP-stimulated luminescence. Potency, µM (highest dose often 46.3 µM), for inactives: at the top dose activity change, negative = inhibition, most hits filed as inhibitors. 76,000 compounds, 1.6% hits. AID 1347048; calls by dose curve; note: % is set by controls: 0 for no effect and ±100 for the full control effect; nearly all actives have a fitted effect of over 60% in size
#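 Compound pre-incubated 30 min at room temperature on GloSensor-loaded HEK293 cells stably carrying hNpr1 and the pGS-40F cGMP biosensor. Stimulation uses hNppA at 0.1 nM final; luminescence is taken at baseline and 20 min post-agonist.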
# FLuc SDR no ATP: binders stabilizing firefly luciferase, without ATP | Purified FLuc-C-HiBiT, Nano-Glo HiBiT luminescence, no ATP | Potency, µM (doses to about 32.7 µM), for inactives: at the top dose activation (signal gain), hits mostly activators | 1,300 compounds, 7.8% hits | shares compounds with FLuc inh-1; note: nearly all actives have a fitted effect of over 55% in size
# FLuc SDR ATP: binders stabilizing firefly luciferase, plus ATP | shares compounds with FLuc inh-1 | AID 1963319 | purified FLuc-C-HiBiT + ATP, HiBiT complementation luminescence | Potency, µM (series often up to 32.7 µM), for the others: at the highest dose activation (gain of signal), most hits filed as activators | 1,300 compounds, 8.7% hits;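 note: signal reports ligand binding via conformational change of the enzyme rather than luciferase catalysis; % of control where 0% means no effect; nearly all actives have a fitted effect of over 55% in size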
# FLuc inh-2: blocks firefly luciferase enzymatic activity. shares compounds with FLuc inh-1. purified FLuc-C-HiBiT enzyme, luciferin luminescence. Potency, µM (titrated, usually from 32.7 µM), for the others: at the highest dose activity change, negative = inhibition, hits mostly inhibitors. 1,300 compounds, 42% hits. AID 1963320; note: % is set by controls: 0 for no effect and ±100 for the full control effect; nearly all actives have a fitted effect of over 70% in size
# The depositor's hits bear a star; i = inactive; ? = inconclusive; . = no result shown; [ ] = remark or other dose. Sampled rows, rich in hits. Any-hit rate of the full collection: about 10%. Unless noted, calls come from the whole dose curve; as a rule, active = well fitted curve in the direction sought with a large enough effect; inconclusive = small, poorly fitted or top-dose-only effect, or another doubt; inactive = no such curve, though single readings can be large; an effect the other way counts as inactive or inconclusive. Potency is the fitted concentration of half-maximal effect.
SMILES,GPT2 inhibitor,NIH3T3 tox,FLuc inh-1,HEK293 tox,hNpr1 antagonist,FLuc SDR no ATP,FLuc SDR ATP,FLuc inh-2
O=C(Nc1onc2c1CCCC2)c1ccccc1,.,.,.,.,.,18.4%,?,?
CCCOc1cccc(C(=O)Nc2ccc(-c3nc4ccccc4s3)c(Cl)c2)c1,.,.,.,.,.,9.5%,8.7%,?
Brc1ccc(-c2cn3cc(Cc4ccccc4)sc3n2)cc1,.,.,.,.,.,22.0%,15.2%,?
Cc1cc(C)cc(-c2ccc(CN3CCCC3C(=O)NCc3cccc(F)c3)cc2)c1 (stereo not given),-26.4%,?,.,?,.,.,.,.
COc1ccc(NC(=O)Nc2ccc(C)n(CC(=O)N3CCCCCC3)c2=O)cc1,-8.4%,i,8.91µM*,-1.6%,-0.7%,?,?,9.89µM*
COc1c[nH]c(CN2CCCC(CCc3ccccc3C(F)(F)F)C2)cc1=O (stereo not given),-13.7%,?,i,?,-5.6%,.,.,.
COc1cccc(-c2nc3cc(NC(=O)c4ccc(C)c([N+](=O)[O-])c4)ccc3s2)c1,.,.,.,.,.,8.9%,9.2%,-15.0%
CCOc1ccccc1C(=O)Nc1nc2c(s1)CC(C)CC2 (stereo not given),.,.,.,.,.,14.3%,8.4%,4.42µM*
COc1ccc(NC(=O)Nc2cccc(-c3ccc(N4CCOCC4)nn3)c2)cc1F,i,-21.2%,0.398µM*,?,10µM*,?,?,0.881µM*
C[S+](=O)([O-])N1CCn2c(nnc2C(N)c2ccccc2)C1 (stereo not given),-1.9%,i,.,i,.,.,.,.
COc1ccccc1-c1nc(-c2ccc(C(=O)O)cc2)no1,.,.,.,.,.,15.7%,2.21µM*,1.97µM*
Cc1ccccc1-c1ccc(COc2ccc3c(cnn3CCC(=O)O)c2)cc1,4.7%[88.5 µM],?,?,?,-15.8%[70.6 µM],19.6%[49.3 µM],13.3%[49.3 µM],16.1µM*
CCN(CC1CCOCC1)C(=O)c1cccnc1SC/C=C/c1ccccc1,i,-25.3%,11.2µM*,?,-4.6%,8.3%,4.7%,?
CSc1ccc(-c2cccc(CN3CCC(NC(=O)c4ccc(Cl)cc4)CC3)c2)cc1,.,-12.6%,.,-10.5%,.,.,.,.
FC(F)(F)c1ccc(CN2CCC3(CC2)CC(c2ccccc2)=NO3)cc1,-0.6%,-10.0%,i,-23.5%,-4.5%,.,.,.
Fc1ccc(Cc2cn3cc(-c4ccc(Cl)cc4)nc3s2)cc1,.,.,.,.,.,16.3%,14.1%,?
COc1ccc(-c2noc([C@@H]3CCCN3C3CCCCC3)n2)cn1,i,?,i,?,-3.1%[70.6 µM],.,.,.
Nc1nn(-c2ccccc2)nc1C(=O)OCc1ccccc1,.,.,.,.,.,13.1%,10.1%,-12.9%
O=C(O)c1cccc(-c2noc(-c3cccc(F)c3)n2)c1,.,.,.,.,.,?,0.007µM*,0.007µM*
COCCNC(=O)CCc1c(C)nn(-c2cccc(C)c2)c1Oc1ccccc1C,i,?,i,?,-22.0%,.,.,.
O=C(C1CCCN(Cc2cccc(-c3ccsc3)c2)C1)N1CCOCC1 (stereo not given),i,?,.,?,.,.,.,.
O=C(O)c1cccc(-c2noc(-c3ccccc3Cl)n2)c1,.,.,.,.,.,2.79µM*,0.0062µM*,0.0035µM*
OC1(CN2CCCN(c3nc4ccccc4s3)CC2)CNCCOC1 (stereo not given),-8.9%,?,12.6µM*,?,1.6%,17.3%,13.6%,-6.7%
Nc1ccc(C(=O)N2CCCn3nc(C(=O)Nc4ccccc4)cc3C2)cn1,-12.0%,-26.2%,7.08µM*,?,-4.9%,?,?,?
CC(C)COc1ccc(C(=O)Nc2onc3c2CCCC3)cc1,.,.,.,.,.,27.8%,?,1.97µM*
SMILES,GPT2 inhibitor,NIH3T3 tox,FLuc inh-1,HEK293 tox,hNpr1 antagonist,FLuc SDR no ATP,FLuc SDR ATP,FLuc inh-2
CN(Cc1ccccc1)Cc1cc(C[C@H]2CNCC[C@H]2CC(=O)N2CCN(c3ccccn3)CC2)no1,-3.8%,0.8%,i,-14.5%,4.0%,.,.,.
CSc1cccc(NC(=O)Nc2cccc(-c3ccc(N4CCOCC4)nn3)c2)c1,i,35.5µM*,0.794µM*,28.2µM*,?,?,?,1.57µM*
Cc1nc(C2CCCCN2)n[nH]1 (stereo not given),i,i,i,-6.8%,0.2%,.,.,.
COc1ccc(-c2nc3ccccc3s2)cc1NC(=O)c1cc2ccccc2o1,.,.,.,.,.,7.3%,6.6%,-4.4%
O=C(O)c1ccc(-c2noc(-c3ccccc3F)n2)cc1,.,.,.,.,.,?,0.248µM*,0.197µM*
O=C(Nc1ccccc1)c1nc2c(o1)CCN(Cc1ccc(F)cc1)CC2,0.3%[88.5 µM],?,8.91µM*,?,17.8µM*,19.6%[49.3 µM],16.6%[49.3 µM],?
COc1ccc(-c2nc3ccccc3s2)cc1NC(=O)c1ccccc1F,.,.,.,.,.,15.0%,7.2%,-15.5%
Cc1ccccc1C(=O)N1CCN(c2cc(-c3ccc(F)cc3)[nH]n2)CC1,i,?,i,?,-21.4%,.,.,.
COc1cccc(CC(=O)Nc2ccc(-c3nc4ccccc4s3)cc2Cl)c1,.,.,.,.,.,12.6%,9.3%,-9.4%
COc1ccccc1C(=O)Nc1ccc(-c2nc3ccccc3s2)c(C)c1,.,.,.,.,.,23.0%,14.4%,?
